Source: PubChem BioAssay (The Scripps Research Institute Molecular Screening Center)
This is a sample that favours compounds with a hit; in the whole collection about 4.8% have one here.
hgDAF-12 ag – H. glycines DAF-12 receptor agonists, primary screen, cell-based, luminescence, HEK293, GAL4 fusion, UAS-luciferase; HEK293 GAL4-hgDAF12 UAS-luciferase reporter, agonist luminescence; normalized to butyrate control; activation, % at 6.8 µM; actives 1.8% (n = 370,000);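 active means activation above a cutoff set at the mean of all screened compounds plus 3 SD, cut at about 10% in these data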;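 further: 0% = DMSO wells and 100% = sodium butyrate wells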
ssDAF12 agonist – S. stercoralis DAF-12 nuclear receptor activators, primary screen, cell-based, luminescence, HEK293, GRIP1 co-expression, lit1-tk-luc; actives 1% (n = 370,000); AID 652126, 2013; HEK293 ssDAF-12/GRIP1 lit1-tk-luc reporter; % of 3 µM dafachronic acid response; activation, % at 6.8 µM;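 active means activation above the mean over all tested compounds plus 3 SD, cut at about 0.9% in these data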;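 further: 0% = DMSO-only wells and 100% = 3 µM delta7-dafachronic acid wells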
DAX1 inh-1 – DAX1 (NR0B1) inhibitors on StAR promoter, primary screen, cell-based, luminescence, SF-1 (NR5A1), full-length DAX-1 | actives 1.1% (n = 370,000) | HEK293T StAR-luciferase reporter, SF-1/DAX-1 repression relief | inhibition, % at 6.8 µM;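 active means inhibition above the mean over all tested compounds plus 3 SD, cut at about 3.6% in these data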;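 further: 0% = DAX-1 cells with DMSO and 100% = cells lacking DAX-1 with DMSO; higher inhibition means more luminescence from relief of DAX-1 repression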
DAX1 inh-2 – DAX1 (NR0B1) inhibitors, primary screen, cell-based, HEK293, Gal4-DAX1, luciferase luminescence | Nuclear receptor subfamily 0 group B member 1 (Homo sapiens), P51843 | HEK293 Gal4-DAX1 luciferase reporter | inhibition, % at 6.75 µM | actives 0.99% (n = 340,000) | AID 504766, 2011;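 active means inhibition above the mean over all tested compounds plus 3 SD, cut at about 4.2% in these data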;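 further: 0% = DAX1-transfected cells with DMSO and 100% = empty-vector control cells with DMSO; inhibition shows as a rise in luminescence from relieved DAX1 repression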
Target sequence (P51843 207-470 limits assumed): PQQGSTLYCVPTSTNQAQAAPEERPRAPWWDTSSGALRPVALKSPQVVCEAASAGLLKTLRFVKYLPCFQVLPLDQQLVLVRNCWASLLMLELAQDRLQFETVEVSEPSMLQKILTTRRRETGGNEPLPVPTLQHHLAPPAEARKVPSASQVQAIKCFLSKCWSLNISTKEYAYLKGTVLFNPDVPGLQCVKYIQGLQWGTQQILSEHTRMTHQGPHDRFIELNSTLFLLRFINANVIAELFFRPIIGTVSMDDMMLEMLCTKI
hcDAF12 agonist – H. contortus DAF-12 nuclear receptor activators, primary screen, cell-based, luminescence, HEK293, lit1-tk-luc reporter | HEK293 hcDAF-12 lit1-tk-luc reporter; 0% DMSO, 100% Δ7-dafachronic acid | activation, % at 6.8 µM | actives 1.4% (n = 370,000) | AID 652067, 2013;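 active means activation above the mean of all tested compounds plus 3 SD, cut at about 5.5% in these data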;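 further: 100% = response to 3 µM Δ7-dafachronic acid high control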
SMARCA2 activ – SMARCA2 (BRM) function activators, primary screen, cell-based, luminescence, high throughput; MG213 cells, MMTV-luciferase reporter, dexamethasone, overnight; activation, % at 9.1 µM; actives 1% (n = 370,000); in the data active means activation above about 7.8%;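 further: 0% = vehicle wells and 100% = reference activator wells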
Starred values were filed as active, the others as inactive; nt = not tested or not shown.

SMILES | hgDAF-12 ag | ssDAF12 agonist | DAX1 inh-1 | DAX1 inh-2 | hcDAF12 agonist | SMARCA2 activ
CCOC(=O)c1sc(NC(=O)c2cc3ccccc3o2)nc1C | 4 | -1 | 3 | 1 | 1 | 3
COc1ccc(S[C@]2(C(=O)N3CCOCC3)CC(=O)N[C@@H]2c2ccc(OC)cc2)cc1 | -3 | -1 | -1 | nt | 0 | -1
CCn1c(NC(=O)c2ccco2)c(-c2ccccc2Cl)c(=O)c2ccccc21 | 0 | -1 | 0 | 0 | -1 | 8.0*
COc1cccc(C2CC(c3ccccc3)Nc3ncnn32)c1 (stereo not drawn) | 2 | -1 | 0 | 0 | 2 | 4
Cc1ccc(N2C(=O)CC(N3CCN(c4ccccn4)CC3)C2=O)cc1 (stereo not drawn) | 2 | -1 | 0 | -1 | -2 | -4
CN1CC=C(c2ccccc2)N(c2ccc(Cl)cc2)C1=O | 2 | -1 | 0 | nt | -1 | -1
Cc1[nH]n(-c2cccc(Cl)c2)c(=O)c1C=NCC(C)C | 10 | -1 | 3 | 4.3* | 3 | 8
COC(=O)[C@H](CCSC)NC(=O)Cn1cnc(C(=O)Nc2ccc(C)c(C)c2)n1 | 11* | -1 | 3 | 2 | 5.7* | 2
Nn1c(SCc2ccc([N+](=O)[O-])cc2)nnc1-c1n[nH]c2c1CCC2 | 4 | -2 | 0 | nt | -1 | 1
COc1ccc(-c2noc(-c3ccoc3C)n2)cc1OC | 3 | 0 | 2 | 3 | 2 | 4
O=C(CCc1nc(-c2ccccc2F)no1)NCCc1ccccc1F | -2 | -1 | -1 | nt | -1 | -5
COc1ccc(OC)c(-c2nc(C(=O)NCCCN3CCOCC3)cc3c2[nH]c2ccccc23)c1 | -2 | 1.0* | 1 | 3 | 4 | 2
O=C(COC(=O)CCNS(=O)(=O)c1ccc(Cl)cc1)Nc1ccccc1OC(F)F | 2 | -1 | -1 | -1 | -2 | 3
O=C(O)c1ccc2c3c(cccc13)C(=O)N(c1cccc3ccccc13)C2=O | 1 | -1 | 0 | 4.5* | 3 | 1
Cc1ccc(NC(=O)c2nnn(-c3ccc4c(c3)OCCO4)c2N)cc1 | 8 | -1 | 1 | 2 | 0 | -2
C[C@@H]1CCN(C2CC2)S(=O)(=O)c2c(cccc2N2CCC[C@H]2CO)O1 | 2 | -1 | 0 | nt | -1 | 1
Fc1ccc(Cn2ccc3ccc(-c4ccc5ccn(Cc6ccc(F)cc6)c5c4)cc32)cc1 | 2 | 0 | -1 | nt | 1 | -2
OC(c1ccccc1)(c1ccccc1)C1CCN(CCCNc2ccc(Cl)cc2Cl)CC1 | -2 | -2 | 0 | nt | -2 | -3
COc1ccc(/C=N/n2c(C)nc3ccccc3c2=O)cc1 | 2 | 0 | 0 | 0 | -1 | 1
Nc1nnc(SCc2cn3cc(Cl)ccc3n2)s1 | 12* | 0 | 1 | 1 | 2 | 8
O=C(NCc1ccco1)C1CCCN(S(=O)(=O)c2ccccc2[N+](=O)[O-])C1 (stereo not drawn) | -2 | 0 | 0 | nt | -2 | 2
O=C(NCCc1c[nH]c2ccccc12)c1cc(S(=O)(=O)N2CCCCC2)ccc1N1CCOCC1 | 1 | 1.9* | 0 | -1 | 2 | 0
CCn1c(SCC(=O)NN=Cc2c[nH]c3ccccc23)nc2ccccc21 | 1 | -1 | -4 | nt | 0 | -6
C[C@H](CO)N1C[C@H](C)[C@@H](CN(C)C(=O)Nc2ccc(C(C)(C)C)cc2)OCc2cn(nn2)CCCC1=O | -2 | 0 | 0 | nt | 0 | 1
CCOC(=O)N1CCC(N2CC34C=CC(O3)C(C(=O)O)C4C2=O)CC1 (stereo not drawn) | -1 | -1 | 0 | 4.3* | -2 | 0
SMILES | hgDAF-12 ag | ssDAF12 agonist | DAX1 inh-1 | DAX1 inh-2 | hcDAF12 agonist | SMARCA2 activ
Cc1ccc(Nc2c(-c3ccc(C)o3)nc3cnccn23)cc1 | 12* | -1 | 2 | 2 | 2 | 7
COC(=O)c1cc2c(c3c4cc(F)ccc4n(S(=O)(=O)c4ccc(C)cc4)c13)C(=O)N(C)C2 | -2 | 0 | -1 | nt | 0 | 2
Brc1ccccc1CN1CCN(Cc2c[nH]c3ccccc23)CC1 | -1 | -1 | -1 | nt | 4 | -1
O=C(CN1C(=O)NC2(CCCCCC2)C1=O)c1ccc2c(c1)OCCO2 | 11* | 0 | 2 | 2 | 6.4* | 1
COc1ccc2cc(C3(C)NC(=O)N(CC(=O)N4CCCCC4)C3=O)ccc2c1 (stereo not drawn) | -2 | -1 | 4.1* | -1 | 1 | -3
COc1ccc2oc(C(=O)NNC(=O)c3ccc(F)cc3)c(C)c2c1 | 3 | -1 | 1 | 3 | 1 | 0
COC(=O)[C@]12C[C@H](CC(=O)NCC3CCCCC3)C(=O)N(Cc3ccco3)C1=C[C@H](C(C)C)O[C@@H]2C1CC1 | -1 | -2 | 0 | nt | -1 | -3
Cc1cccc(C(=O)OCC(=O)NCC2COc3ccccc3O2)c1 (stereo not drawn) | -2 | -1 | 4.3* | 0 | 3 | 0
CCOC(=O)c1ccc(N/C=C/C(=O)C(C)(C)C)cc1 | 13* | 0 | 2 | 3 | -1 | 4
O=C(CCCCl)N1CCc2[nH]c3ccccc3c2C1 | -1 | 1 | 2 | 0 | 5.6* | -2
O=C(Cc1ccccc1)NNc1ccc2ccccc2c1 | 1 | 0 | 2 | 3 | 5.9* | 0
COC(=O)c1ccc(N2CCCCC2)c(N)c1 | 6 | -1 | 3.7* | 1 | 2 | 1
CCOC(=O)[C@]12CCCC3=C1N(CCC3)C(=O)[C@@H](CC(=O)N1CCN(C(=O)C3CC3)CC1)C2 | -1 | -1 | 1 | nt | 0 | -3
Cn1c(SCc2ccc(C#N)cc2Cl)nc2ccccc21 | 12* | 0 | 4 | 4.3* | 4 | 5
Cc1ccc(Sc2ncccc2C(=O)N(C)Cc2cccs2)c(C)c1 | 1 | -2 | 0 | 4.6* | -2 | 1
Cc1ccc2nc(C3CCCCC3)c(Cc3ccccc3C(F)(F)F)n2c1 | -1 | 0 | 0 | nt | -1 | -3
